Screening results deposited in PubChem by National Center for Advancing Translational Sciences (NCATS).
In the library only some 19% were active in any assay of this set; here they are far more common.
TGFb SMAD3 inh: TGF-b pathway inhibition. HepG2 CAGA-GFP TGF-b/SMAD3 reporter, GFP fluorescence, 18 h; TGF-beta stimulated, 500 pg/mL final. Potency, µM (top dose mostly 46.1 µM), for the others: at the highest dose activity, negative = inhibition, hits mostly inhibitors. 1.2% of 410,000 active; also: potency is read from the fitted curve at half-maximal effect; % is scaled to controls: 0 for no effect and ±100 for the full control effect; nearly all actives have a fitted effect of over 65% in size
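HEPG2 CAGA-GFP reporter cells (1000/well, DMEM with 1% FBS) received compounds, then recombinant TGF-beta at 500 pg/mL final for 18 hours at 37 degrees C. Per-cell GFP summed per well was normalised to unstimulated and stimulated DMSO controls before curve fitting.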
TDP1 inh: TDP1 (human) enzyme inhibition | Q9NUW8 | recombinant TDP1, AlphaScreen DNA substrate cleavage | Potency, µM (top dose mostly 130 µM), for inactives: at the top dose activity change, negative = inhibition, most hits filed as inhibitors | 0.28% of 350,000 active | AID 485290; also: potency is read from the fitted curve at half-maximal effect; % is scaled to controls: 0 for no effect and ±100 for the full control effect; nearly all actives have a fitted effect of over 40% in size
Target sequence (Q9NUW8 whole entry, looked up): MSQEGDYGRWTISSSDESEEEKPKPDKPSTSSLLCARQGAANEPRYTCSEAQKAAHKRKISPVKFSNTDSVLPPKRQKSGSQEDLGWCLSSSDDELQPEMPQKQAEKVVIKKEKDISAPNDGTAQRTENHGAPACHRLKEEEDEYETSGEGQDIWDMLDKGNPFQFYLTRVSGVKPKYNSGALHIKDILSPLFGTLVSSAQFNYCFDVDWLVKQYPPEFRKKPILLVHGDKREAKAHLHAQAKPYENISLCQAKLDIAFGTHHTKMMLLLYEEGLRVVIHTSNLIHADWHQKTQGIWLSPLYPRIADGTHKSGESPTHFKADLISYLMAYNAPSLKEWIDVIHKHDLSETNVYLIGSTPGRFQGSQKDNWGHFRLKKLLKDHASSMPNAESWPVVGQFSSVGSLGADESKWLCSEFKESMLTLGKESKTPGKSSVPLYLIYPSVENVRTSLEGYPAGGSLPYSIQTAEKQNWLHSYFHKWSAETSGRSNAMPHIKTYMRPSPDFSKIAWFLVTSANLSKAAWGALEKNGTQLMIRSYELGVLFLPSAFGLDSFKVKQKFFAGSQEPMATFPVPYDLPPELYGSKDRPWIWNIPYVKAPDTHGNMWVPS
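Recombinant E. coli-expressed Tdp1 (1 nM) preincubated with compound 15 min at RT, then 5'-biotin/3'-phosphotyrosine-FITC DNA substrate (15 nM) added for 5 min. AlphaScreen beads (10 ug/ml) added, 10 min RT; tyrosine-FITC cleavage read as signal loss.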
TDP1 cell CPT: growth inhibition of DT40 Tdp1-/-;hTDP1 cells with camptothecin (screen for TDP1 inhibitors) | chicken DT40 Tdp1-/-;hTDP1 cells + 20 nM CPT, ATP luminescence, 48 h | Potency, µM (doses to about 46.2 µM), inactives show at the highest dose activity change, negative = growth inhibition, hits mostly inhibitors | 12% of 420,000 active | AID 686979; also: potency is read from the fitted curve at half-maximal effect; % is scaled to controls: 0 for no effect and ±100 for the full control effect; nearly all actives have a fitted effect of over 55% in size
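Cell growth measured by CellTiter-Glo luminescence after a minimum 48 h, 37 C compound exposure with 20 nM CPT in Tdp1-knockout DT40 cells stably expressing hTDP1, seeded 400/well; qHTS titration format.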
TDP1 cell noCPT: qHTS for Inhibitors of human tyrosyl-DNA phosphodiesterase 1 (TDP1): qHTS in cells in absence of CPT; DT40 Tdp1-/- hTDP1 cells, no CPT, ATP luminescence, 48 h; Potency, µM (highest dose often 46.2 µM), without a hit: top-dose activity change, negative = growth inhibition, usual class: inhibitors; 15% of 420,000 active; AID 686978, 2013; also: potency is read from the fitted curve at half-maximal effect; % is scaled to controls: 0 for no effect and ±100 for the full control effect; nearly all actives have a fitted effect of over 55% in size
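No-CPT arm: Tdp1-/-;hTDP1 DT40 cells (400/well) plus compounds, incubated ≥48 hr at 37 °C. Readout CellTiter-Glo luminescence.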
HepG2 viability: counter-screen for TGF-b inhibitors: cytotoxicity in HepG2 cells. HepG2 CAGA-GFP viability, ATP luminescence, 18 h. AID 588856. Potency, µM (highest dose often 46.1 µM), for the others: at the top dose activity change, negative = cytotoxicity, actives largely listed as cytotoxic. 0.76% of 410,000 active; also: potency is read from the fitted curve at half-maximal effect
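HepG2 CAGA-GFP cells (1000/well, DMEM with 1% FBS) received compound, then TGF-beta at 500 pg/mL final, and were incubated 18 hours at 37 degrees C. Viability was read by CellTiter-Glo luminescence. Media-only wells were set as complete cell-killing and DMSO as no toxicity.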
IL-1B inflam inh: inhibitors of inflammasome signaling (IL-1 beta secretion); THP-1 LPS/ATP IL-1B secretion, AlphaLISA, 16 h; active compounds read low; activity change, % at 57.5 µM; 4.7% of 360,000 active; in the data active = activity change below about -50%; inconclusive = mostly about -30% to -49%; also: % is scaled to controls: 0 for no effect and ±100 for the full control effect
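THP-1 cells pretreated 1 hr with compounds (up to 57.5 uM final), then stimulated with LPS (250 ng/mL final) plus ATP (1.25 mM final); secreted IL-1B measured by AlphaLISA after 16 hr, decreased signal indicating inhibition.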
The depositor's hits bear a star; [ ] = dose if it differs, or a comment. Unless noted, calls follow the shape of the dose curve; as a rule, active = well fitted curve in the direction sought with a large enough effect; inconclusive = small, poorly fitted or top-dose-only effect, or another doubt; inactive = no such curve, though single readings can be large; an effect the other way counts as inactive or inconclusive.

Screening O=C(CCc1ccc(Oc2cc([N+](=O)[O-])cc([N+](=O)[O-])c2)cc1)NC1CCCC1 returned TGFb SMAD3 inh inconclusive, TDP1 inh 6%, TDP1 cell CPT inconclusive, TDP1 cell noCPT inconclusive, HepG2 viability 2% and IL-1B inflam inh 26.
`COc1cc2c(cc1OC)C(c1ccccc1C(F)(F)F)CC(=O)N2` (centres undefined) gave TGFb SMAD3 inh 3%, TDP1 cell CPT -3%, TDP1 cell noCPT inconclusive, HepG2 viability -14% and IL-1B inflam inh -53*.
For CCC(=O)N1CCc2cc(Br)cc(S(=O)(=O)CCC(=O)N(C)c3cccc(C)c3)c21 the results were TGFb SMAD3 inh -26%, TDP1 inh inconclusive, TDP1 cell CPT inconclusive, TDP1 cell noCPT inconclusive and HepG2 viability -20%.
C(=C\c1ccnc2ccccc12)/c1ccc(N2CCN(c3ccc(/C=C/c4ccnc5ccccc45)cc3)CC2)cc1 was read as TGFb SMAD3 inh -4%, TDP1 cell CPT 5µM*, TDP1 cell noCPT 6.3µM* and HepG2 viability -40%.
`C/C(=N/NC(=O)c1ccccn1)c1ccc(O)cc1` gave TGFb SMAD3 inh 5%, TDP1 inh 10%, TDP1 cell CPT -2%, TDP1 cell noCPT -9%, HepG2 viability -3% and IL-1B inflam inh -14.
Screening CCCCCCCCN1C(=O)[C@H](CC(=O)NCCC(C)C)C[C@@]2(C(=O)OCC)CCC=C12 returned TDP1 cell CPT 21µM*, TDP1 cell noCPT 21µM* and IL-1B inflam inh 9.
`O=C1CC(c2cccc(O)c2)c2cc3c(cc2N1)OCO3` (centres undefined) gave TGFb SMAD3 inh -10%, TDP1 inh 2%, TDP1 cell CPT -1%, TDP1 cell noCPT -13% and HepG2 viability 0%.
For COc1cc2nc3n(c(=O)c2cc1OC)-c1cc2ccccc2cc1C(=O)NC3CC(C)C (centres undefined) the results were TGFb SMAD3 inh inconclusive, TDP1 cell CPT inconclusive, TDP1 cell noCPT inconclusive, HepG2 viability 4% and IL-1B inflam inh -9.
For Cc1nc2ccc(CN(C)c3ccc(C(=O)N[C@@H](CCC(=O)O)C(=O)O)s3)cc2c(=O)[nH]1 the results were TDP1 cell CPT 0.0084µM* and TDP1 cell noCPT 0.0042µM*.
O=C(CNC(=O)C1CCCCC1)OC(C(=O)c1ccccc1)c1ccccc1 (centres undefined) was read as TGFb SMAD3 inh 2%, TDP1 inh 0% and HepG2 viability 11%.
CCC(=O)Nc1cccc(C2=NOC3(C2)C[C@H](C(N)=O)N(C(=O)c2ccc(Cl)cc2)C3)c1 (some centres undefined) was read as TGFb SMAD3 inh -2%, TDP1 inh 2%, TDP1 cell CPT -1%, TDP1 cell noCPT 1%, HepG2 viability -11% and IL-1B inflam inh 26.
`CCOc1nc2c(c(=O)n(C)c(=O)n2C)n1Cc1ccccc1Cl` gave TGFb SMAD3 inh -24%, TDP1 inh 3%, TDP1 cell CPT 16µM*, TDP1 cell noCPT 12µM*, HepG2 viability -19% and IL-1B inflam inh 15.
Cc1ccc(Nc2c(-c3ccsc3)nc3cccc(C)n23)cc1 was read as TGFb SMAD3 inh -30%, TDP1 inh 7%, TDP1 cell CPT 16µM*, TDP1 cell noCPT inconclusive and HepG2 viability -109%.
`CCOc1ccc(-n2c(C)nc3c(cnn3-c3ccc(Cl)cc3)c2=O)cc1` gave TGFb SMAD3 inh -17%, TDP1 inh 5%, TDP1 cell CPT -12%, TDP1 cell noCPT -21%, HepG2 viability -3% and IL-1B inflam inh 24.
For Cc1ccc(CNC(=O)CSc2n[nH]c(-c3ccc(F)cc3)n2)cc1 the results were TGFb SMAD3 inh -80%, TDP1 inh 3%, TDP1 cell CPT inconclusive, TDP1 cell noCPT 16µM* and HepG2 viability -19%.
